Records with an inconclusive call do not appear. Active and inactive are the calls of the source. Unless noted, calls come from the whole dose curve; as a rule, active = well fitted curve in the direction sought with a large enough effect in the repeat runs; inconclusive = weak or mixed curves; inactive = no such curve, though single readings can be large; an effect the other way counts as inactive or inconclusive.
Columns and labels:
[1] = qHTS assay for small molecules that induce genotoxicity in human embryonic kidney cells expressing luciferase-tagged ATAD5 - cell viability (AID 651634; calls by dose curve; note: nearly all actives have a fitted effect of over 25% in size)
How it was run: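 HEK293T cells expressing luciferase-tagged ATAD5 were exposed to compound or DMSO for 15.5 hr at 37C, 5% CO2. Viability was then read as live-cell protease activity by CellTiter-Fluor fluorescence after 30 min at 37C.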

[2] = qHTS assay for small molecule disruptors of the mitochondrial membrane potential - cell viability (AID 720634; calls by dose curve;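 note: human HepG2 liver cancer cells; series mostly up to about 83 µM; nearly all actives have a fitted effect of over 20% in size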)
How it was run: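 HepG2 cells seeded overnight at 37 C, then exposed to compound or DMSO for 1 hr at 37 C, 5% CO2. m-MPI dye added, then CellTiter-Glo for 30 min at room temperature; viability read as ATP luminescence.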

[3] = qHTS assay to test for compound auto fluorescence at 535 nm (green) in HepG2 cells (AID 720675)
[4] = qHTS assay to test for compound auto fluorescence at 535 nm (green) in HEK293 cells (AID 720680)
[5] = qHTS assay to test for compound auto fluorescence at 460 nm (blue) in HEK293 cell free culture (AID 720681)
How it was run: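 Blue fluorescence (Ex 405/Em 460 nm, triamterene-equivalent) was read immediately after pin transfer of compound or DMSO into medium (DMEM, 10% FBS) without cells.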

[6] = qHTS assay to test for compound auto fluorescence at 535 nm (green) in HEK293 cell free culture (AID 720682)
How it was run: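 Green-channel intensity (Ex/Em 485/535 nm) was recorded from compound-treated wells containing only DMEM with 10% FBS. Fluorescein provided the equivalency standard.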

[7] = qHTS assay to test for compound auto fluorescence at 590 nm (red) in HEK293 cell free culture (AID 720683)
How it was run: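 Red-channel autofluorescence of compounds in culture medium (DMEM, 10% FBS), no cells, measured at 540/590 nm. Rose Bengal sodium is the reference fluorophore for equivalence.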

[8] = qHTS assay to test for compound auto fluorescence at 590 nm (red) in HepG2 cell free culture (AID 720684)
How it was run: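 Steps: dispense MEM/10% FBS medium, no cells; pin compound or DMSO vehicle; read red channel, Ex/Em 540/590 nm. Output given as Rose Bengal sodium equivalents.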

[9] = qHTS assay to test for compound auto fluorescence at 460 nm (blue) in HepG2 cell free culture (AID 720685)
How it was run: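 Compound (23 nL) or DMSO pinned into cell-free MEM with 10% FBS; blue fluorescence read at 405/460 nm excitation/emission, expressed as auto-fluorescence equivalency to triamterene.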

[10] = qHTS assay to test for compound auto fluorescence at 535 nm (green) in HepG2 cell free culture (AID 720686)
[11] = qHTS assay to identify small molecule antagonists of the androgen receptor (AR) signaling pathway using the MDA cell line - cell viability counter screen (AID 743041; note: nearly all actives have a fitted effect of over 45% in size)
How it was run: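 Cells were plated at 3,000 per well and left 5 h. Compounds in DMSO were then pinned in, followed by R1881. After 16 h at 37C, CellTiter-Fluor fluorescence gave viability.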

[12] = tested on: thyroid hormone receptor (rat, GH3 cells); assay: qHTS assay to identify small molecule agonists of the thyroid receptor (TR) signaling pathway (AID 743066; calls by dose curve)
[13] = qHTS assay to identify small molecule antagonists of the estrogen receptor alpha (ER-alpha) signaling pathway - cell viability counter screen (AID 743074; calls by dose curve;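 note: HEK293 cells carrying ER-alpha-UAS-bla reporter stimulated with 17beta-estradiol; nearly all actives have a fitted effect of over 45% in size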)
[14] = qHTS assay to identify small molecule antagonists of the estrogen receptor alpha (ER-alpha) signaling pathway using the BG1 cell line - cell viability counter screen (AID 743081);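 note: compound given together with 17beta-estradiol as the ER stimulus; series mostly up to about 70 µM; nearly all actives have a fitted effect of over 45% in size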
[15] = target: Aromatase (Homo sapiens) (UniProt P11511); assay: qHTS assay to identify aromatase inhibitors (AID 743083); note: series mostly up to about 70 µM; nearly all actives have a fitted effect of over 55% in size
[16] = qHTS assay to identify aromatase inhibitors - cell viability counter screen (AID 743084);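 note: cells stimulated with testosterone during compound exposure; nearly all actives have a fitted effect of over 55% in size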
[17] = target: Aryl hydrocarbon receptor (Homo sapiens) (UniProt P35869); assay: qHTS assay to identify small molecule that activate the aryl hydrocarbon receptor (AhR) signaling pathway (AID 743085);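 note: HG2L7.5c1 human HepG2 liver cells with stably integrated DRE-driven firefly reporter; series mostly up to about 70 µM; nearly all actives have a fitted effect of over 15% in size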
How it was run: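 AhR agonist activity is inferred from enhanced light output of a DRE-controlled firefly luciferase reporter in HepG2 cells, measured with ONE-Glo following 24 h treatment at 37C.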

[18] = qHTS assay to identify small molecule that activate the aryl hydrocarbon receptor (AhR) signaling pathway - cell viability counter screen (AID 743086);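 note: HepG2 liver cells carrying the AhR DRE luciferase reporter; series mostly up to about 70 µM; nearly all actives have a fitted effect of over 45% in size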
How it was run: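 Cytotoxicity counter screen: CellTiter-Fluor signal (30 min, 37 C) in 4000 HepG2 cells/well carrying the DRE-luciferase reporter, following 24 h compound exposure at 37 C.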

[19] = qHTS assay to identify small molecule phospholipidosis (PLD) inducers (AID 1259344; active = well fitted curve in the direction sought with a large enough effect; an effect the other way counts as inactive or inconclusive)
How it was run: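 Phospholipidosis is scored by imaging LipidTOX-stained pits in HepG2 cells exposed to compound for 24 h at 37 C; pit counts and integrated intensities per well and per cell serve as outputs.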

[20] = target: Nuclear receptor subfamily 1 group I member 2 (Rattus norvegicus) (UniProt Q9R1A7); assay: Rat pregnane X receptor (rPXR) activation by small molecules, qHTS assay (AID 1346983); settings: rPXR luciferase reporter cells, One-Glo luminescence, 24 h; max activation: hits give high values; note: nearly all actives have a fitted effect of over 20% in size
How it was run: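 Luminescent readout (One-Glo luciferase, 30 min room temperature) followed 24 hr compound treatment at 37 C of rPXR cells plated 2,000 per well and preincubated 5hr; qHTS format with compounds delivered in DMSO.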
% is set by controls: 0 for no effect and ±100 for the full control effect.

Chain of Nuclear receptor subfamily 1 group I member 2 (Rattus norvegicus) (Q9R1A7 whole entry, looked up): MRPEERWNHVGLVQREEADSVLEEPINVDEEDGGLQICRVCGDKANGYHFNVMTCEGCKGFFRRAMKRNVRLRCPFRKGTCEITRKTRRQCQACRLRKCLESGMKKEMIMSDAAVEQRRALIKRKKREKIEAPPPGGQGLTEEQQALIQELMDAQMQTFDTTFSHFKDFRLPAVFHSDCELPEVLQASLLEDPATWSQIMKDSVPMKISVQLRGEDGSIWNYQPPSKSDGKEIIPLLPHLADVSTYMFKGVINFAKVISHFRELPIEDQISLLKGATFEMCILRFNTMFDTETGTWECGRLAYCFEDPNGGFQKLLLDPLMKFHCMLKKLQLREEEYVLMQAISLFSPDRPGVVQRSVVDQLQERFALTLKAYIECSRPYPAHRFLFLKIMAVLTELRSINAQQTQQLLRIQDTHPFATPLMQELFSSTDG
Chain of Aromatase (Homo sapiens) (P11511 whole entry, looked up): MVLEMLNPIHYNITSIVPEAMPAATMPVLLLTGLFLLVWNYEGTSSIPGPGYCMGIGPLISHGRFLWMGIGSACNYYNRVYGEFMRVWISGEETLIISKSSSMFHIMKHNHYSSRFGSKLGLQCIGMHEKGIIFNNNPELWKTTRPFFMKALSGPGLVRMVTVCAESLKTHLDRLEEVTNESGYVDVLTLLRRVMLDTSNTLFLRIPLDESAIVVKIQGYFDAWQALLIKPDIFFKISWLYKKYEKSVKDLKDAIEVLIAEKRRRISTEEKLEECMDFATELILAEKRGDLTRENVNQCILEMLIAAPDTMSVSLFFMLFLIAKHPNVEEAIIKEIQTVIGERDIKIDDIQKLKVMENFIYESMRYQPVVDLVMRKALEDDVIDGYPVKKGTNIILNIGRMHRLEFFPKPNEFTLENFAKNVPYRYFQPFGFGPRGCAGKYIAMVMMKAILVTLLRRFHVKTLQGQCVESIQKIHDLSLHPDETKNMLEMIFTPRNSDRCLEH
Chain of Aryl hydrocarbon receptor (Homo sapiens) (P35869 whole entry, looked up): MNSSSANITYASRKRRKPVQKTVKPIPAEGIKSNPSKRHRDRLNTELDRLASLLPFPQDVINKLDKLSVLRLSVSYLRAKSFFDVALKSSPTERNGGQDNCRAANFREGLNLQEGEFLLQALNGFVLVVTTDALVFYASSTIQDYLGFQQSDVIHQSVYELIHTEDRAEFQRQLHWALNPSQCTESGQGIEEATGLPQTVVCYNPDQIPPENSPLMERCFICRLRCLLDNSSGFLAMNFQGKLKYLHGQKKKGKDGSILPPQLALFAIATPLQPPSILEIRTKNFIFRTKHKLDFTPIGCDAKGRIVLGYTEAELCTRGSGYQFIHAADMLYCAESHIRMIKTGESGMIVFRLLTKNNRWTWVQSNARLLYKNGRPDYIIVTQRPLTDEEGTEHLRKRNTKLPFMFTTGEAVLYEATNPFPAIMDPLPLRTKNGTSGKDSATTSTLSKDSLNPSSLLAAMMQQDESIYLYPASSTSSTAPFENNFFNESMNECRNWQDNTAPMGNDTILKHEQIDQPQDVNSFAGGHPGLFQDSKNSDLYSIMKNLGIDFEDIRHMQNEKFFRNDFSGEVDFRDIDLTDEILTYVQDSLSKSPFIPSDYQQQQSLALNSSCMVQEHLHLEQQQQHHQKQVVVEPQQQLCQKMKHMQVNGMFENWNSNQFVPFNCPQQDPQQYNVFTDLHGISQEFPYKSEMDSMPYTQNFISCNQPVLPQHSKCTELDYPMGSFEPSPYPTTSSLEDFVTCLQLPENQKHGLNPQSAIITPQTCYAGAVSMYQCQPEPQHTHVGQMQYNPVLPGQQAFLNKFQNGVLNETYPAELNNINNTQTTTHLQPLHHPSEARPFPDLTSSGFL

O=C1CCCCC1CN1CCCCC1 (stereo not drawn)
inactive: Potency [1] | Potency [2] | Potency [3] | Potency [4] | Potency [5] | Potency [6] | outcome [7] | outcome [8] | Potency [9] | Potency [10] | Potency [11] | Potency [12] | Potency [13] | Potency [14] | Potency [15] | Potency [16] | Potency [17] | Potency [18] | Potency [19] | max activation [20] -4.76%

CC(=O)Oc1ccc2c3c1O[C@H]1[C@@H](OC(C)=O)C=C[C@H]4[C@@H](C2)N(C)CC[C@@]341
inactive: Potency [1] | Potency [2] | Potency [3] | Potency [4] | Potency [5] | Potency [6] | outcome [7] | outcome [8] | Potency [9] | Potency [10] | Potency [11] | Potency [12] | Potency [13] | Potency [14] | Potency [15] | Potency [16] | Potency [17] | Potency [18] | Potency [19] | max activation [20] 0.899%

COC1=CC=C2[C@H]3Cc4ccc(OC)c5c4[C@@]2(CCN3C)[C@H]1O5
inactive: Potency [1] | Potency [2] | Potency [3] | Potency [4] | Potency [5] | Potency [6] | outcome [7] | outcome [8] | Potency [9] | Potency [10] | Potency [11] | Potency [12] | Potency [13] | Potency [14] | Potency [15] | Potency [16] | Potency [17] | Potency [18] | Potency [19] | max activation [20] -7.33%

C[C@@H]([C@H](O)c1ccccc1)N(C)C
inactive: Potency [1] | Potency [2] | Potency [3] | Potency [4] | Potency [5] | Potency [6] | outcome [7] | outcome [8] | Potency [9] | Potency [10] | Potency [11] | Potency [12] | Potency [13] | Potency [14] | Potency [15] | Potency [16] | Potency [17] | Potency [18] | Potency [19] | max activation [20] -2.62%

CC(N)Cc1ccc(O)cc1 (stereo not drawn)
inactive: Potency [1] | Potency [2] | Potency [3] | Potency [4] | Potency [5] | Potency [6] | outcome [7] | outcome [8] | Potency [9] | Potency [10] | Potency [11] | Potency [12] | Potency [13] | Potency [14] | Potency [15] | Potency [16] | Potency [17] | Potency [18] | Potency [19] | max activation [20] -0.925%

CN[C@H]1C[C@@H](N)[C@H](O)[C@@H](O[C@@H]2O[C@H](CO)[C@H](O)[C@@H]3OC4(O[C@H]23)O[C@H](C(N)CO)[C@H](O)[C@H](O)[C@H]4O)[C@@H]1O (stereo partly drawn)
inactive: Potency [1] | Potency [2] | Potency [3] | Potency [4] | Potency [5] | Potency [6] | outcome [7] | outcome [8] | Potency [9] | Potency [10] | Potency [11] | Potency [12] | Potency [13] | Potency [14] | Potency [15] | Potency [16] | Potency [17] | Potency [18] | Potency [19] | max activation [20] -3.01%

CCC(C)(S(=O)(=O)CC)S(=O)(=O)CC
inactive: Potency [1] | Potency [3] | Potency [4] | Potency [5] | Potency [6] | outcome [7] | outcome [8] | Potency [9] | Potency [10] | Potency [11] | Potency [12] | Potency [13] | Potency [15] | Potency [16] | Potency [17] | Potency [18] | Potency [19] | max activation [20] -2.56%

From PubChem BioAssay (Tox21)
